# Data published in article PMC7862700, “An all-to-all approach to the identification of sequence-specific readers for epigenetic DNA modifications on cytosine”.
# How the values were obtained:
# Assay in all cases: DAPPL (digital affinity profiling via proximity ligation, sequencing); 10 mM Tris-HCl pH 7.5, 50 mM NaCl, 1 mM DTT, 4% glycerol, room temperature, 30 min; GST-TFs on glutathione beads, 16-mer random dsDNA library, 0.1% formaldehyde crosslink after washing; high values mean tight binding
# Details in all cases: protein: recombinant; tags: N-terminal GST; dsDNA, one strand shown
# FLI1 = biological target: T1, FLI1 (Homo sapiens, UniProt Q01543 1-452)
# T1 sequence: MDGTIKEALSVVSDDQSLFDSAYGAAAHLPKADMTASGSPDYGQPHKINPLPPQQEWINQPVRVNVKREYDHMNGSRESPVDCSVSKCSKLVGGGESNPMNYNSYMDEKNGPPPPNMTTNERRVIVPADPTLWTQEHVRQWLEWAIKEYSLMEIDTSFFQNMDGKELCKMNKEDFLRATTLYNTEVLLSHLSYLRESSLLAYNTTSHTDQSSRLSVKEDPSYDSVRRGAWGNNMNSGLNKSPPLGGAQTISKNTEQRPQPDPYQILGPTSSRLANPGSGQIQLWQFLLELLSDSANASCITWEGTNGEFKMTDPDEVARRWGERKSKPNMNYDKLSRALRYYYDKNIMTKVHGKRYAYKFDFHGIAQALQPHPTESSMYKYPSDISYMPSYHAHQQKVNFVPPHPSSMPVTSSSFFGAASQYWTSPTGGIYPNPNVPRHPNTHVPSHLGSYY
# Procedure, shortened: (§1)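 Binding signal is each hexamer's read frequency for a factor divided by its frequency in the tag-only sample. The factors were GST-fused human transcription factors from yeast, captured on glutathione beads, DNA-barcoded and pooled with that sample. Pools were incubated with 200 nmole of a random double-stranded 16-mer DNA library in Tris/NaCl/DTT/glycerol buffer at room temperature for 30 min, then washed, crosslinked with 0.1% formaldehyde, proximity-ligated with BsaI/T4 ligase (1 h, 37 °C), PCR-amplified and sequenced on an Illumina NextSeq500.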
# ELK1 = biological target: T2, ELK1 (Homo sapiens, UniProt P19419 1-428)
# T2 sequence: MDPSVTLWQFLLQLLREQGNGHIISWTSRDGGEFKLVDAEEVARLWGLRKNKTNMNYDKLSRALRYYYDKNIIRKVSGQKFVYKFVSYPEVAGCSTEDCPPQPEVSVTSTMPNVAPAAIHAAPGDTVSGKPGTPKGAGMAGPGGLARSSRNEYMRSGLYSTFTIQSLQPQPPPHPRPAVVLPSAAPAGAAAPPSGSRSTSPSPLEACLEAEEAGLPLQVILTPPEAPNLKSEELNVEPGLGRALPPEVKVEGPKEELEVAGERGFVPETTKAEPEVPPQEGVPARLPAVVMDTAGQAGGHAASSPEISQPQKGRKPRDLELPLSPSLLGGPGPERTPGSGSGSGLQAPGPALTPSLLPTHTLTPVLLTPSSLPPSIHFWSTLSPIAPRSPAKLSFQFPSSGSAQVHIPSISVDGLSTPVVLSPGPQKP
# Procedure, shortened: as §1
# GABPA = biological target: T3, GABPA (Homo sapiens, UniProt Q06546 1-454)
# T3 sequence: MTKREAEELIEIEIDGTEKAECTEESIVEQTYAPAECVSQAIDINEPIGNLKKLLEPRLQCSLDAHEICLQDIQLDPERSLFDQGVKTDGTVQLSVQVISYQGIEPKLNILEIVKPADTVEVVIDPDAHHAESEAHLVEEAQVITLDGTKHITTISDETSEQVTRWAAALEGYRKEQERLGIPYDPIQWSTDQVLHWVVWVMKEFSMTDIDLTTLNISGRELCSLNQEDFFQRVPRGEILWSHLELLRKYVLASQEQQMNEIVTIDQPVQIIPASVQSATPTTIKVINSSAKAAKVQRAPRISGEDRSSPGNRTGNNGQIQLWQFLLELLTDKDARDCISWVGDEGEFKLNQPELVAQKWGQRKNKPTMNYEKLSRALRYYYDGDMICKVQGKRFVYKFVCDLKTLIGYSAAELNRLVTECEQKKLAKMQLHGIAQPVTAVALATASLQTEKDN
# Procedure, shortened: as §1
# ELF1 = ELF1 (Homo sapiens, UniProt P32519 1-619)
# Procedure, shortened: as §1
# EHF = biological target: T4, EHF (Homo sapiens, UniProt Q9NZC4 1-300)
# T4 sequence: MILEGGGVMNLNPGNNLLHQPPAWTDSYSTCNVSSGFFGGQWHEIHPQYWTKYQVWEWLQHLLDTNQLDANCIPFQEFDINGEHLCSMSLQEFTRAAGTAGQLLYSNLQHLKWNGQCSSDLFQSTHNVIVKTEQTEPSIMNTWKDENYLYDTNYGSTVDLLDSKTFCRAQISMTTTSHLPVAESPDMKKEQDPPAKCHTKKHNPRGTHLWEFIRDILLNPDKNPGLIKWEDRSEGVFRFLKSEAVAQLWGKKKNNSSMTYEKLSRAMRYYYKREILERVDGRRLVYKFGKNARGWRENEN
# Procedure, shortened: as §1
# SPI1 = SPI1 (Homo sapiens, UniProt P17947 1-270)
# Procedure, shortened: as §1
# SPIC = biological target: T5, SPIC (Homo sapiens, UniProt Q8N5J4 1-248)
# T5 sequence: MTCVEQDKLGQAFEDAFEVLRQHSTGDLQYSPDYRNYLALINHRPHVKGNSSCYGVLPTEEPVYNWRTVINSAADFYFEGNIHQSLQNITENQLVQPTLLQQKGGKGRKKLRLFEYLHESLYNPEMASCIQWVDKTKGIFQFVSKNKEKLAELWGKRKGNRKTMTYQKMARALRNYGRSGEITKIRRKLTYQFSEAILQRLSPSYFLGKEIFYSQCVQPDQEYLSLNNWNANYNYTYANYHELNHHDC
# Procedure, shortened: as §1
# ELF4 = ELF4 (Homo sapiens, UniProt Q99607 1-663)
# Procedure, shortened: as §1
# ELK4 = biological target: T6, ELK4 (Homo sapiens, UniProt P28324-2 1-405)
# T6 sequence: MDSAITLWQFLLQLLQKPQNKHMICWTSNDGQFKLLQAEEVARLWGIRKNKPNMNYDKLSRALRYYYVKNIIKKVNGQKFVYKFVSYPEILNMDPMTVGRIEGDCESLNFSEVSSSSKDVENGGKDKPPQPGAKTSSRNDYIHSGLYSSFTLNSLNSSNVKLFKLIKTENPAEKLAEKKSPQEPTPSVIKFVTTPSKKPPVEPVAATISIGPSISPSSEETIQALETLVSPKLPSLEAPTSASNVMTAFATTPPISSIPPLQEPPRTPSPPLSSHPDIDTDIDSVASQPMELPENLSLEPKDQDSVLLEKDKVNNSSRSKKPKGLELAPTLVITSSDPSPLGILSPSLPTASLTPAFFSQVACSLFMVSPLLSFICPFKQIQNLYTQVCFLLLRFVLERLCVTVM
# Procedure, shortened: as §1
# ELF3 = biological target: T7, ELF3 (Homo sapiens, UniProt P78545 1-371)
# T7 sequence: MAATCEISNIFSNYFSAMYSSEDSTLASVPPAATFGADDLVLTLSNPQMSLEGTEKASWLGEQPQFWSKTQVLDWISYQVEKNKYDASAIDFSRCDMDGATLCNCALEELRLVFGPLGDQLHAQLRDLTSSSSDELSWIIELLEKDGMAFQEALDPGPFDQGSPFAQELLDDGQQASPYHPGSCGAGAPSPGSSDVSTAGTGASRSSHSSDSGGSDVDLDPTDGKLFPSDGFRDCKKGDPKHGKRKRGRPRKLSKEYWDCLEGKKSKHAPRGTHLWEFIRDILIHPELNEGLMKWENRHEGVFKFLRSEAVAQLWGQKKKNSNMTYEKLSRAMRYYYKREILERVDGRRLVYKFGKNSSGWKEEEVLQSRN
# Procedure, shortened: as §1
# ERF = biological target: T8, ERF (Homo sapiens, UniProt P50548 1-548)
# T8 sequence: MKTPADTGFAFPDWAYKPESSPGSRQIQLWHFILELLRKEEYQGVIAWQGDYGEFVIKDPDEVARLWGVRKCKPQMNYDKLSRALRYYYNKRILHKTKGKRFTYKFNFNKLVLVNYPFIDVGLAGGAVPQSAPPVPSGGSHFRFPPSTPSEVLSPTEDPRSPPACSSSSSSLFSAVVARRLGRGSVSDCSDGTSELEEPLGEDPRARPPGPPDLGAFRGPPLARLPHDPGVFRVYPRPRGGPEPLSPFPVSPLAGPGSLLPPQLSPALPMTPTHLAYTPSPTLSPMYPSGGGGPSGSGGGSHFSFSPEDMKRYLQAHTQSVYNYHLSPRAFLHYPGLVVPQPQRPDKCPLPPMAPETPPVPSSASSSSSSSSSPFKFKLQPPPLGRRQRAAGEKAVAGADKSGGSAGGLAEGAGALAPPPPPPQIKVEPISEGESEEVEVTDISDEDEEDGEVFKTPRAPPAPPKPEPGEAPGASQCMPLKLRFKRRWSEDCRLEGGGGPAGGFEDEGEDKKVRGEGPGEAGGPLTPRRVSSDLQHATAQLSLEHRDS
# Procedure, shortened: as §1
# ETV7 = biological target: T9, ETV7 (Homo sapiens, UniProt Q9Y603 1-341)
# T9 sequence: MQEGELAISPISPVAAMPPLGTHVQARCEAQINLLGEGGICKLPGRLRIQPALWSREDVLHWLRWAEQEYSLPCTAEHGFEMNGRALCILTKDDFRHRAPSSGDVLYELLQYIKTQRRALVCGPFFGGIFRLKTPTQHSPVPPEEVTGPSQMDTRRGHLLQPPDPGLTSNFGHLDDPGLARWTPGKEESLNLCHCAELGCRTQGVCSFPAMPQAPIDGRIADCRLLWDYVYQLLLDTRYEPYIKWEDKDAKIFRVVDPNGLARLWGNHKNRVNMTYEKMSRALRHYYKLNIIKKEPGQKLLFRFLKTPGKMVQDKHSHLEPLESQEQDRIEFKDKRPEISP
# Procedure, shortened: as §1
# ETV6 = ETV6 (Homo sapiens, UniProt P41212 1-452)
# Procedure, shortened: as §1
# Sequence of ELF4 (Q99607 whole entry): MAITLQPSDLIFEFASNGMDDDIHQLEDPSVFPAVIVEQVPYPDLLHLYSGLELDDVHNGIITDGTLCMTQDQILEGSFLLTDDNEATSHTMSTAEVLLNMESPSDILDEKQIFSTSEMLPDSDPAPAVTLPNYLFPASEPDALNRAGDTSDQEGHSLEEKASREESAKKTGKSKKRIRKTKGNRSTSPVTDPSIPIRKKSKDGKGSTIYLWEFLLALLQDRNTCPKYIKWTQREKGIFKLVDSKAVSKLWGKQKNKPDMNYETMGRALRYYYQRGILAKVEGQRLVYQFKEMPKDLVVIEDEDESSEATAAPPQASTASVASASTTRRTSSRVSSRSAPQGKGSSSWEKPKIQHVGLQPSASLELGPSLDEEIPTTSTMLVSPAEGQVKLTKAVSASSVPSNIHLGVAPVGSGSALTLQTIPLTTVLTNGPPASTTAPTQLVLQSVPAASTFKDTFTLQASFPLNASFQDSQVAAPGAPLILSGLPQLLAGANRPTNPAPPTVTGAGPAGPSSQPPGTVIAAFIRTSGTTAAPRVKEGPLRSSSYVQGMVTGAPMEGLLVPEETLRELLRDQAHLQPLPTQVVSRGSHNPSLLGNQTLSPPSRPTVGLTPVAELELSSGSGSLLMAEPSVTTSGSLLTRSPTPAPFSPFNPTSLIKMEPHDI
# Sequence of ETV6 (P41212 whole entry): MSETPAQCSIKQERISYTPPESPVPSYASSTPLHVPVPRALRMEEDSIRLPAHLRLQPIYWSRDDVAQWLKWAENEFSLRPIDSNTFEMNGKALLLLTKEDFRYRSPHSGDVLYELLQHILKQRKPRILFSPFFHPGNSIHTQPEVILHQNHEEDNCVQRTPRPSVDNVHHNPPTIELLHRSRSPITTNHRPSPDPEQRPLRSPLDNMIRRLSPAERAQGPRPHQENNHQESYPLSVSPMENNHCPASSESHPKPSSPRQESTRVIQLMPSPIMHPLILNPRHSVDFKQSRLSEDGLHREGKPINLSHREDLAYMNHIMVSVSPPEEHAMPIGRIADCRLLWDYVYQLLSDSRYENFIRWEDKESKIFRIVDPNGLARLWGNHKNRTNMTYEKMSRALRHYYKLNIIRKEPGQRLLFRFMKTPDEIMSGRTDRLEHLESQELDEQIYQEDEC
# Sequence of ELF1 (P32519 whole entry): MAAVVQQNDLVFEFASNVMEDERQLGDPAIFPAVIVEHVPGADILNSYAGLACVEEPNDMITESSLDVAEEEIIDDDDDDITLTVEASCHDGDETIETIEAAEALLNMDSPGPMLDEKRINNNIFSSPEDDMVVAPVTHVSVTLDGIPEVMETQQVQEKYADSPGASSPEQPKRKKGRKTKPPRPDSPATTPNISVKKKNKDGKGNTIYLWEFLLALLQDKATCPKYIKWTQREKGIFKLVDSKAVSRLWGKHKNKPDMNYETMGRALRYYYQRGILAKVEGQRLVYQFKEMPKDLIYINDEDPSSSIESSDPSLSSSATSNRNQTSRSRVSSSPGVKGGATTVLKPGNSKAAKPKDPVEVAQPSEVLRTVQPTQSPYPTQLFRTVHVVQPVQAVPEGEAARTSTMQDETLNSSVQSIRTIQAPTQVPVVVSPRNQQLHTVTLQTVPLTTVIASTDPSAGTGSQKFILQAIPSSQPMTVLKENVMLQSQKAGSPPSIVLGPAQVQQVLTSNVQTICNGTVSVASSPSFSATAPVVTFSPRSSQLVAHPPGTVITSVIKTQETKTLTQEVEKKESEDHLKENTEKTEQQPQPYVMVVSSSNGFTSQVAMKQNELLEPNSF
sequence,measurement,setting,value
CACCTA,binding signal,FLI1,"1.06 fold enrichment (6-mer frequency, TF over GST control)"
same,binding signal,ELK1,"1.01 fold enrichment (6-mer frequency, TF over GST control)"
same,binding signal,GABPA,"1.04 fold enrichment (6-mer frequency, TF over GST control)"
same,binding signal,ELF1,"1.02 fold enrichment (6-mer frequency, TF over GST control)"
same,binding signal,EHF,"1.05 fold enrichment (6-mer frequency, TF over GST control)"
same,binding signal,SPI1,"1.03 fold enrichment (6-mer frequency, TF over GST control)"
same,binding signal,SPIC,"1.09 fold enrichment (6-mer frequency, TF over GST control)"
same,binding signal,ELF4,"1.1 fold enrichment (6-mer frequency, TF over GST control)"
same,binding signal,ELK4,"1 fold enrichment (6-mer frequency, TF over GST control)"
same,binding signal,ELF3,"1.18 fold enrichment (6-mer frequency, TF over GST control)"
same,binding signal,ERF,"1.06 fold enrichment (6-mer frequency, TF over GST control)"
same,binding signal,ETV7,"1.08 fold enrichment (6-mer frequency, TF over GST control)"
same,binding signal,ETV6,"1.02 fold enrichment (6-mer frequency, TF over GST control)"
